Values joined by “and” are separate entries in the source; they are usually repeats but may differ in a detail not shown here. Equal entries are not always repeated. Results filed as inconclusive are left out. Where a call stands in place of a potency, no number is given. Where a structure was tested more than once in an assay, its records may differ in their call. Active and inactive are the calls of the source. The call rests on the fitted dose curve; in most records, active means well fitted inhibition curve with a large enough effect in the repeat runs; inconclusive means weak or mixed curves; inactive means no such curve, though single readings can be large or run the other way.
These compounds were tested against Cytochrome P450 2C9 (Homo sapiens) (UniProt P11712) (assay: Cytochrome P450 Family 2 Subfamily C Member 9 (CYP2C9) small molecule antagonists: luciferase reporter qHTS assay (AID 1671198; further: nearly all actives have a fitted effect of over 50% in size)). Details: P450-Glo CYP2C9 enzyme assay, luciferin luminescence; series mostly up to 115 µM.
Method in brief: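 P450-Glo proluciferin substrate with CYP2C9 enzyme; 10 min RT preincubation, then NADPH regeneration 1 h at 37C; luciferin detection reagent 20 min RT, luminescence in relative luminescence units.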
Potency means the concentration at half of the fitted maximal effect.

Sequence of Cytochrome P450 2C9 (Homo sapiens) (P11712 whole entry, looked up): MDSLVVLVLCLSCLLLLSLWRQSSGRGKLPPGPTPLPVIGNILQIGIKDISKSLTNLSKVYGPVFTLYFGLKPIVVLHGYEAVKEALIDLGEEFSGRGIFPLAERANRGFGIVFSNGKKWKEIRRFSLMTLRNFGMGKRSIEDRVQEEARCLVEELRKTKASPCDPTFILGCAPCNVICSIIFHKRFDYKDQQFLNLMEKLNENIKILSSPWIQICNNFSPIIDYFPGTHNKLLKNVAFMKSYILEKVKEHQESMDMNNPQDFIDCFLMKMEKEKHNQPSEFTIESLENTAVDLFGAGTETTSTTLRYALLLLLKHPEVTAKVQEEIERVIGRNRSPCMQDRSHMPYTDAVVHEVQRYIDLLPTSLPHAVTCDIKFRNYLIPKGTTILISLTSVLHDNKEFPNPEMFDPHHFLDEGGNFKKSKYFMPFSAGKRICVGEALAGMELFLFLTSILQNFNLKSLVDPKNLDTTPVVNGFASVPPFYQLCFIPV

SMILES | Potency
O=C(O)C1C(C(=O)O)C2(Cl)C(Cl)=C(Cl)C1(Cl)C2(Cl)Cl (stereo unspecified) | inactive
Nc1cccc(Cl)c1 | 71.8 µM (active) and inactive
COP(=S)(OC)SCN1C(=O)c2ccccc2C1=O | 4.02 µM (active) and 2.52 µM (active) and 1.74 µM (active)
Clc1cnc(Oc2ccc(Oc3ncc(Cl)cc3Cl)cc2)c(Cl)c1 | inactive
O=C(O)c1cc(Oc2ccc(C(F)(F)F)cc2Cl)ccc1[N+](=O)[O-] | 21.9 µM (active) and 35.6 µM (active) and 31.9 µM (active)
Cc1ccc(N=C=O)cc1N=C=O | 36.5 µM (active) and 25.1 µM (active) and 79.6 µM (active)
CN1C(=O)CCS(=O)(=O)C1c1ccc(Cl)cc1 (stereo unspecified) | inactive
O=S(=O)(O)OOS(=O)(=O)O | inactive
Cl[C@H]1OCCO[C@@H]1Cl | inactive
Cl/C=C/Cl | inactive
COc1nc(NC(C)C)nc(NC(C)C)n1 | inactive
O=C(O)C(Br)Br | inactive
O=C(O)Cc1ccccc1 | inactive
CCSC(=O)N1CCCCCC1 | 38.8 µM (active) and inactive
N#Cc1ccccn1 | inactive
O=[N+]([O-])c1cc([As](=O)(O)O)ccc1O | inactive
CN(C)NC(=O)CCC(=O)O | inactive
CC(C)(C)C(=O)CCl | inactive
CCCOC(=O)c1ccccc1C(=O)OCCC | 32.2 µM (active) and 35.6 µM (active)
Nc1ncc([N+](=O)[O-])s1 | 63.3 µM (active)
O=[N+]([O-])c1ccc(Cl)cc1 | inactive

Reference: PubChem BioAssay (Tox21)
